Columns and labels:
Assay in all cases: DAPPL (digital affinity profiling via proximity ligation, sequencing); 10 mM Tris-HCl pH 7.5, 50 mM NaCl, 1 mM DTT, 4% glycerol, room temperature, 30 min; GST-TFs on glutathione beads, 16-mer random dsDNA library, 0.1% formaldehyde crosslink after washing; high values mean tight binding
Settings in all cases: protein: recombinant; tags: N-terminal GST; dsDNA, one strand shown
FLI1 = biological target: T1, FLI1 (Homo sapiens, UniProt Q01543 1-452)
T1 sequence: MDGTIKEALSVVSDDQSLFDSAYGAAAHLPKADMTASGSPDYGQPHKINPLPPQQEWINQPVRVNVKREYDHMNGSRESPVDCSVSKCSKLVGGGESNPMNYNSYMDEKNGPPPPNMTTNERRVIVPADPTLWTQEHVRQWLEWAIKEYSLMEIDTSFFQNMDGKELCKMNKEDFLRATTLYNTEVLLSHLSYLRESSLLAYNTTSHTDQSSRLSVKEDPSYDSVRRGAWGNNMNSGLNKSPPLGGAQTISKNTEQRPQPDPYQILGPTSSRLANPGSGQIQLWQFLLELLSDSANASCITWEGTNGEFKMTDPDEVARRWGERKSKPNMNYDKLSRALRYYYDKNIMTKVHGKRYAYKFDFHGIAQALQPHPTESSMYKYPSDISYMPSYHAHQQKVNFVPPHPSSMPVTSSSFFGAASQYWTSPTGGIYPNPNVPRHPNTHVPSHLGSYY
How it was run: (§1)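 Human transcription factors carrying a GST fusion were produced in yeast, bound to glutathione beads, tagged with DNA barcodes and pooled together with a tag-only sample. Each pool was held with 200 nmole of a random double-stranded 16-mer DNA library in Tris/NaCl/DTT/glycerol buffer for 30 min at room temperature, then washed, crosslinked in 0.1% formaldehyde, proximity-ligated with BsaI/T4 ligase (1 h, 37 °C), PCR-amplified and sequenced on an Illumina NextSeq500. Binding signal is the read frequency of each hexamer for a given factor divided by its frequency in the tag-only sample.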

ELK1 = biological target: T2, ELK1 (Homo sapiens, UniProt P19419 1-428)
T2 sequence: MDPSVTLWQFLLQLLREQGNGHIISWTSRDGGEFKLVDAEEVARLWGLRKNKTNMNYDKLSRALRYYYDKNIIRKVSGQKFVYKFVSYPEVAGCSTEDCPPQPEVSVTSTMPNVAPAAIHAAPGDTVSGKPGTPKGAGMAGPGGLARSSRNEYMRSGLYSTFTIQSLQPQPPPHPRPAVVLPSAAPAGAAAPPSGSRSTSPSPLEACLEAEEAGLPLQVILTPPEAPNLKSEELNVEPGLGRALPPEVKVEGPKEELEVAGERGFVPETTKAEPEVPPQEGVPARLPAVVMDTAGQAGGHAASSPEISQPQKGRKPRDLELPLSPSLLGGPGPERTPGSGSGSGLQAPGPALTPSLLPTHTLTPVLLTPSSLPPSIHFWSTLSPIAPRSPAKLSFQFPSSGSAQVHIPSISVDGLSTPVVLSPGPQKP
How it was run: as §1

GABPA = biological target: T3, GABPA (Homo sapiens, UniProt Q06546 1-454)
T3 sequence: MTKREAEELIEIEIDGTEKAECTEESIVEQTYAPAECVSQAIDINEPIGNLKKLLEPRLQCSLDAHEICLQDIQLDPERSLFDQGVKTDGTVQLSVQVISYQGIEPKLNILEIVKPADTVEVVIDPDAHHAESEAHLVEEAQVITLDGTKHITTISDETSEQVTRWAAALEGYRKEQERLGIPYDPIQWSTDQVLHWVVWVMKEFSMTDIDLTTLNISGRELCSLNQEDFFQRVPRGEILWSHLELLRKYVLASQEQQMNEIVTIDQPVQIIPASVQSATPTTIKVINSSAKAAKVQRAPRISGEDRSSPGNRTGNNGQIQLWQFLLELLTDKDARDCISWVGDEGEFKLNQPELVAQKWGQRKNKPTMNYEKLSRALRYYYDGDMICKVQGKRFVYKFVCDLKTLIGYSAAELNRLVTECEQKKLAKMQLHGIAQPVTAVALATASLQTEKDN
How it was run: as §1

ERG = biological target: T4, ERG (Homo sapiens, UniProt P11308 1-479)
T4 sequence: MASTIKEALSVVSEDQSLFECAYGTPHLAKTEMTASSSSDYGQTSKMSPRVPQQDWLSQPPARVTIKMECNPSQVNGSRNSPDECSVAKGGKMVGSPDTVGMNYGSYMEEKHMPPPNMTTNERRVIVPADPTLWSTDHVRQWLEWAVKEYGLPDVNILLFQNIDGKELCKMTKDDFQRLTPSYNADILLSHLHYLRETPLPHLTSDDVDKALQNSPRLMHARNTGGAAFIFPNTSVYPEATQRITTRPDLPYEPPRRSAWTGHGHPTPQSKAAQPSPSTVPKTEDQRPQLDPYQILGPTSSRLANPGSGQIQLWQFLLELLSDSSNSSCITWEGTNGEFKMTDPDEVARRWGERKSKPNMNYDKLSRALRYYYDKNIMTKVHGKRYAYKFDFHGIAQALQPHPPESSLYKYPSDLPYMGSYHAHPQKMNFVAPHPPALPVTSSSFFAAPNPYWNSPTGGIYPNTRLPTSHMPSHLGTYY
How it was run: as §1

ELF1 = ELF1 (Homo sapiens, UniProt P32519 1-619)
Sequence of ELF1 (P32519 whole entry): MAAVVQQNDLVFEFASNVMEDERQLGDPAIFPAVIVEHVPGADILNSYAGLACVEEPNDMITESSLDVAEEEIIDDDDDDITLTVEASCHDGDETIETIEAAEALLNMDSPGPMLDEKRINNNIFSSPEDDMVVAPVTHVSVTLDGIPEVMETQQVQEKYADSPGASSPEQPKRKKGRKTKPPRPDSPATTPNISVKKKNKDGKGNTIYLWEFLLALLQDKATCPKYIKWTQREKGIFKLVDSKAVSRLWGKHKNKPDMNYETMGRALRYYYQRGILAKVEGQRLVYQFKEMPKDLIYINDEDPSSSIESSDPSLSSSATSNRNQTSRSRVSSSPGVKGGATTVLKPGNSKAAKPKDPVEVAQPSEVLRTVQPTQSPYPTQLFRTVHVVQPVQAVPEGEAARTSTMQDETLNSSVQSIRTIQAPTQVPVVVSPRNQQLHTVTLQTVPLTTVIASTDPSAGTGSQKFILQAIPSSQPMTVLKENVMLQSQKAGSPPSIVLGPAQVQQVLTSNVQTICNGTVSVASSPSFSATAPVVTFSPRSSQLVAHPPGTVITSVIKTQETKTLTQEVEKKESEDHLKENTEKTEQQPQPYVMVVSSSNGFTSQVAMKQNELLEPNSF
How it was run: as §1

SPIB = SPIB (Homo sapiens, UniProt Q01892 1-262)
Sequence of SPIB (Q01892 whole entry): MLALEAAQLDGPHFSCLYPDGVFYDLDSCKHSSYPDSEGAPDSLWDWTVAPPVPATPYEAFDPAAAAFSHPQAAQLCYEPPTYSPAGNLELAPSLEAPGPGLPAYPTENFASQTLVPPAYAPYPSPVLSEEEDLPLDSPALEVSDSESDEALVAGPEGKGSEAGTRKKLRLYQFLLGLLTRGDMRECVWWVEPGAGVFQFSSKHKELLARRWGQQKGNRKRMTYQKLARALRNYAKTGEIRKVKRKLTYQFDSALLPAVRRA
How it was run: as §1

ELK3 = biological target: T5, ELK3 (Homo sapiens, UniProt P41970 1-407)
T5 sequence: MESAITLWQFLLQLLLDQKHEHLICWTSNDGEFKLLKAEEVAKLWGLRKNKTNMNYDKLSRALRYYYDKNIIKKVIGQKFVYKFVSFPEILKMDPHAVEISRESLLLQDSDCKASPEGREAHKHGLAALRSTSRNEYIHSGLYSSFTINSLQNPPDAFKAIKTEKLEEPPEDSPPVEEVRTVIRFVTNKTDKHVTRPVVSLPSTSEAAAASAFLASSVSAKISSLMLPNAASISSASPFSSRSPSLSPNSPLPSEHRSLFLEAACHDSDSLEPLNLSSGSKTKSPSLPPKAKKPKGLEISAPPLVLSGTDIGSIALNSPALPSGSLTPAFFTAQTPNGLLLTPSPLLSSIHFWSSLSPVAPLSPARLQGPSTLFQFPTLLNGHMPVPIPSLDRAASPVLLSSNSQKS
How it was run: as §1

ETV5 = ETV5 (Homo sapiens, UniProt P41161 1-510)
Sequence of ETV5 (P41161 whole entry): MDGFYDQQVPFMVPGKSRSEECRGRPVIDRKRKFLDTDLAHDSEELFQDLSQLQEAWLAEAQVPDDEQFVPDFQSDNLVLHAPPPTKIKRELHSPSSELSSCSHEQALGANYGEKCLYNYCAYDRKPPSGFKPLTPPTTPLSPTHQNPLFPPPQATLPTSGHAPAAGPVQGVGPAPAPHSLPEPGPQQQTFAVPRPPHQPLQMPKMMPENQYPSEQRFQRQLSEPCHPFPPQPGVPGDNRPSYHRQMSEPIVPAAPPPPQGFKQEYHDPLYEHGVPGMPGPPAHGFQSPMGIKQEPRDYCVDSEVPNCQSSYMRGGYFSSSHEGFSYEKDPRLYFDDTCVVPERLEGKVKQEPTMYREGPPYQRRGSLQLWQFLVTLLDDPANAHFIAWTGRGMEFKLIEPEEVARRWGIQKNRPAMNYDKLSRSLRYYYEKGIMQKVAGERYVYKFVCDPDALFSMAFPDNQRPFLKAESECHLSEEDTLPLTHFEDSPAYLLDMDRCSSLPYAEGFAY
How it was run: as §1

SPIC = biological target: T6, SPIC (Homo sapiens, UniProt Q8N5J4 1-248)
T6 sequence: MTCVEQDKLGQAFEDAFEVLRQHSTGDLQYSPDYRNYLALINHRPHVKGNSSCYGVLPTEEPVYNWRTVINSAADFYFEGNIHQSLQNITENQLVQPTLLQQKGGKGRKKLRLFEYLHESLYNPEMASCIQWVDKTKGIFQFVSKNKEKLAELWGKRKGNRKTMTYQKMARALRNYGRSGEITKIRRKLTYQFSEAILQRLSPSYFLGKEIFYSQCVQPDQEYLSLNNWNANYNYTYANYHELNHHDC
How it was run: as §1

ETV1 = ETV1 (Homo sapiens, UniProt P50549 1-477)
Sequence of ETV1 (P50549 whole entry): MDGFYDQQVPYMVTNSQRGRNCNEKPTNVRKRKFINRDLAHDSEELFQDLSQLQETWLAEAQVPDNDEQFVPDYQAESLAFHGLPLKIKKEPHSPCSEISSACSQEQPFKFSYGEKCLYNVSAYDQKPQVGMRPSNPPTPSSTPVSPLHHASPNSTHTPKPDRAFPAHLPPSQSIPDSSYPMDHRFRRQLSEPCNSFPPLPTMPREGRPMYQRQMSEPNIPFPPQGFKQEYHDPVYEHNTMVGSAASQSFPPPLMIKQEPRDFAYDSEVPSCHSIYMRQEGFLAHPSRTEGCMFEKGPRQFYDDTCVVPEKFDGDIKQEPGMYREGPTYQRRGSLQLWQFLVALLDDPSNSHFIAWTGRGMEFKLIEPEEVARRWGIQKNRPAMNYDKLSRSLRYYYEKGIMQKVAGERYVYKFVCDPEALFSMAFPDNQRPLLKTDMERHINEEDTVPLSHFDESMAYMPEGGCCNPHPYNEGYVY
How it was run: as §1

ERF = biological target: T7, ERF (Homo sapiens, UniProt P50548 1-548)
T7 sequence: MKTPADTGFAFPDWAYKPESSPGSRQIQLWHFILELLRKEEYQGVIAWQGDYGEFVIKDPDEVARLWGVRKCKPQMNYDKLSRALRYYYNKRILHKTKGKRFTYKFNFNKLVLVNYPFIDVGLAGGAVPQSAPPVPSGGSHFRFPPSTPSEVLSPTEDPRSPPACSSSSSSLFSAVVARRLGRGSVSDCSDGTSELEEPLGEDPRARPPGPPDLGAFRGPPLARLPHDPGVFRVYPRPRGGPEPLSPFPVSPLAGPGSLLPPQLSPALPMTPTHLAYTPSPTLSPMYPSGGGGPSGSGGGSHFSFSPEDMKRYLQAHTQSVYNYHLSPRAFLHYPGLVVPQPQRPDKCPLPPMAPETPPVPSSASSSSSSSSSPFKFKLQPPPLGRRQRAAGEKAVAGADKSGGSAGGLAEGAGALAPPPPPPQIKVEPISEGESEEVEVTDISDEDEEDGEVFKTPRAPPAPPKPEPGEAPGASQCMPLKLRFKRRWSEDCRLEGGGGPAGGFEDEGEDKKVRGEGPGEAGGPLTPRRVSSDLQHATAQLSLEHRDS
How it was run: as §1

ETS2 = biological target: T8, ETS2 (Homo sapiens, UniProt P15036 1-469)
T8 sequence: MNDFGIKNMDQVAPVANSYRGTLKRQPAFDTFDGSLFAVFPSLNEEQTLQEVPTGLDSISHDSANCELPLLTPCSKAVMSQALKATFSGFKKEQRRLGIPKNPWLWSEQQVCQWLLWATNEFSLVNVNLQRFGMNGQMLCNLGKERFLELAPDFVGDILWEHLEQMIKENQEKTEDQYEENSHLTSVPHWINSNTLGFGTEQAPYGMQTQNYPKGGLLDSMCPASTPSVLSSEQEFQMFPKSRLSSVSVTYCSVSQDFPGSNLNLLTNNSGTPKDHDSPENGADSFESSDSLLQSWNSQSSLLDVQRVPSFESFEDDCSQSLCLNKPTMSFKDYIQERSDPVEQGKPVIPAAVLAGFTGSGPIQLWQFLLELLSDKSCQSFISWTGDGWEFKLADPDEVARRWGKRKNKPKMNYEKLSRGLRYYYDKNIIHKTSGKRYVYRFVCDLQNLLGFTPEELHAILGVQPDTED
How it was run: as §1

SPDEF = biological target: T9, SPDEF (Homo sapiens, UniProt O95238 1-335)
T9 sequence: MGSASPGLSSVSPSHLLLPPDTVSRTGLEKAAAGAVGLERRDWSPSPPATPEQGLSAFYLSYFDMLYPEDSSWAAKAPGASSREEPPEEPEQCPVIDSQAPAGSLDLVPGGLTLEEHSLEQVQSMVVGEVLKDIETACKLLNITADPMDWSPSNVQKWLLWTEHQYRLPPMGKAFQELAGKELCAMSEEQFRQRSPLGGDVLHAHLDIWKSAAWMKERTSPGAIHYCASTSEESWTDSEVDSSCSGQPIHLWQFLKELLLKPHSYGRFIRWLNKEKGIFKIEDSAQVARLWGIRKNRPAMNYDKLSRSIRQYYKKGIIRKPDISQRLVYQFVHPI
How it was run: as §1

TGGTGG
binding signal (FLI1): 1.11 fold enrichment (6-mer frequency, TF over GST control) | binding signal (ELK1): 1.01 fold enrichment (6-mer frequency, TF over GST control) | binding signal (GABPA): 1.12 fold enrichment (6-mer frequency, TF over GST control) | binding signal (ERG): 1.1 fold enrichment (6-mer frequency, TF over GST control) | binding signal (ELF1): 1.03 fold enrichment (6-mer frequency, TF over GST control) | binding signal (SPIB): 1.05 fold enrichment (6-mer frequency, TF over GST control) | binding signal (ELK3): 1.22 fold enrichment (6-mer frequency, TF over GST control) | binding signal (ETV5): 1.03 fold enrichment (6-mer frequency, TF over GST control) | binding signal (SPIC): 1.03 fold enrichment (6-mer frequency, TF over GST control) | binding signal (ETV1): 1.04 fold enrichment (6-mer frequency, TF over GST control) | binding signal (ERF): 1.1 fold enrichment (6-mer frequency, TF over GST control) | binding signal (ETS2): 1.08 fold enrichment (6-mer frequency, TF over GST control) | binding signal (SPDEF): 1.02 fold enrichment (6-mer frequency, TF over GST control)

Source: paper PMC7862700, “An all-to-all approach to the identification of sequence-specific readers for epigenetic DNA modifications on cytosine”
